Source: PubChem BioAssay (NCI)
Compounds without any hit were thinned out: in the full panel of roughly 83,000, 20% have a hit.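 Step 1: grow cells in 96-well plates. Step 2: add test compound at a single concentration. Step 3: incubate 48 h. Step 4: record percent growth.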 Active and inactive are the calls of the source. The calls were made as follows: active = growth percent below 10; inactive = the rest.

Experiments:
Test in all cases: NCI-60 one-dose screen, 48 h (100 = growth as untreated, 0 = no growth, -100 = all killed)
NCI-H23 lung = settings: 10 µM unless noted
NCI-H322M lung = settings: 10 µM unless noted
HOP-62 NSCLC = settings: 10 µM unless noted
NCI-H460 lung = settings: 10 µM unless noted
HOP-92 NSCLC = settings: 10 µM unless noted
NCI-H522 lung = settings: 10 µM unless noted
A549/ATCC NSCLC = settings: 10 µM unless noted
786-0 renal = settings: 10 µM unless noted
COLO 205 colon = settings: 10 µM unless noted
DU-145 prostate = settings: 10 µM unless noted
K-562 leukemia = settings: 10 µM unless noted
MALME-3M melanoma = settings: 10 µM unless noted
MDA-MB-231 breast = settings: 10 µM unless noted
RXF 393 renal = settings: 10 µM unless noted
SF-268 CNS = settings: 10 µM unless noted
SF-295 CNS = settings: 10 µM unless noted
SF-539 CNS = settings: 10 µM unless noted
UACC-257 melanoma = settings: 10 µM
M14 melanoma = settings: 10 µM unless noted

Measured: growth

CCC(CC)n1c(=O)c(SC2=NC3C(NN2)N(CC)C(=O)N3CC)c(C(=O)O)c2ccccc21 (centres undefined)
active: NCI-H460 lung 3.21% | NCI-H522 lung -45% | COLO 205 colon -53.4% | SF-539 CNS 3.93%
inactive: NCI-H23 lung 11.7% | NCI-H322M lung 54.7% | HOP-62 NSCLC 33.6% | HOP-92 NSCLC 21.7% | A549/ATCC NSCLC 36.5% | 786-0 renal 27.9% | DU-145 prostate 16.2% | K-562 leukemia 11.1% | MALME-3M melanoma 68.1% | MDA-MB-231 breast 19.1% | RXF 393 renal 13.4% | SF-268 CNS 52.4% | SF-295 CNS 22.3% | UACC-257 melanoma 59.9% | M14 melanoma 16%

CCCCCc1ccc(S(=O)(=O)N(C(C)=O)c2cccc(-c3csc(N(CCN4CCN(C)CC4)C(C)=O)n3)c2)cc1
active: NCI-H460 lung -21.4% | 786-0 renal 6.89% | COLO 205 colon -61% | K-562 leukemia -26.2% | MALME-3M melanoma -85.6% | MDA-MB-231 breast 4.58% | RXF 393 renal -59.2% | SF-295 CNS -68.1% | SF-539 CNS -80.9% | UACC-257 melanoma -52.6% | M14 melanoma -71.7%
inactive: NCI-H23 lung 48.9% | NCI-H322M lung 61.1% | HOP-62 NSCLC 83.5% | NCI-H522 lung 69.8% | A549/ATCC NSCLC 39.5% | DU-145 prostate 41.6% | SF-268 CNS 63.2%

COc1ccc([C@H]2[C@H](O)C(=O)N2c2cc(OC)c(OC)c(OC)c2)cc1
inactive: NCI-H23 lung 12.6% | NCI-H322M lung 47.9% | HOP-62 NSCLC 26.2% | A549/ATCC NSCLC 21.6% | 786-0 renal 19.5% | DU-145 prostate 17.8% | MALME-3M melanoma 59.9% | MDA-MB-231 breast 25% | RXF 393 renal 21.8% | SF-268 CNS 47.5% | SF-295 CNS 14.1% | M14 melanoma 10.3%
active: HOP-92 NSCLC -4.93% | NCI-H522 lung -20.8% | COLO 205 colon -74.6% | SF-539 CNS -20.3%

CS(=O)(=O)c1nccc(-c2c(-c3ccc(F)c(OCCc4ccc(F)cc4)c3)nc3sccn23)n1
active: NCI-H322M lung -89.1% | HOP-92 NSCLC -26.3% | NCI-H522 lung -74.5% | DU-145 prostate -91.6% | MDA-MB-231 breast 1.19% | UACC-257 melanoma -81.4%
inactive: NCI-H23 lung 10.7% | HOP-62 NSCLC 15.1% | A549/ATCC NSCLC 83.5% | 786-0 renal 87.3% | COLO 205 colon 86.9% | MALME-3M melanoma 91.7% | RXF 393 renal 77.7% | SF-268 CNS 82.8% | SF-295 CNS 89% | SF-539 CNS 76.3% | M14 melanoma 83.9%

O=S(=O)(Nc1ccc(I)c(Cl)c1)c1ccc(-c2cnc(C3CC3)o2)cc1
active: K-562 leukemia 9.83% | RXF 393 renal 2.46%
inactive: NCI-H23 lung 33.8% | NCI-H322M lung 46% | HOP-62 NSCLC 29% | NCI-H460 lung 12.6% | NCI-H522 lung 24.7% | A549/ATCC NSCLC 50.3% | 786-0 renal 41.7% | COLO 205 colon 12% | DU-145 prostate 19.5% | MALME-3M melanoma 49.4% | MDA-MB-231 breast 44.8% | SF-268 CNS 59.4% | SF-295 CNS 12.2% | SF-539 CNS 10.9% | UACC-257 melanoma 69.9% | M14 melanoma 20.9%

c1cncc(-c2cn3nc(-c4c[nH]c5ccccc45)sc3n2)c1
inactive: NCI-H23 lung 49.9% | NCI-H322M lung 72.2% | HOP-62 NSCLC 66% | NCI-H460 lung 25.4% | HOP-92 NSCLC 33.8% | A549/ATCC NSCLC 57.8% | 786-0 renal 22.5% | COLO 205 colon 44.4% | DU-145 prostate 73% | MALME-3M melanoma 38.3% | MDA-MB-231 breast 52.5% | RXF 393 renal 52.1% | SF-268 CNS 83.4% | SF-295 CNS 74.7% | SF-539 CNS 42.2% | M14 melanoma 37%
active: NCI-H522 lung 2.85%

COc1cc(/C=N/Nc2ccnc3cc(Cl)ccc23)cc(OC)c1O
active: NCI-H23 lung -42% | NCI-H322M lung -45.1% | HOP-62 NSCLC -78% | NCI-H460 lung -63.9% | HOP-92 NSCLC -74% | NCI-H522 lung -73.8% | A549/ATCC NSCLC -82.2% | 786-0 renal -87.5% | DU-145 prostate -24.6% | K-562 leukemia -54.8% | MALME-3M melanoma -88.3% | MDA-MB-231 breast -74.6% | RXF 393 renal -86.8% | SF-268 CNS -37.3% | SF-295 CNS -80.3% | SF-539 CNS -85% | M14 melanoma -90.1%
inactive: COLO 205 colon 72% | UACC-257 melanoma 112%

Cc1cn(-c2cc(NC(=O)c3cncc(C#Cc4cnc5ccc(O[C@H]6CCOC6)nn45)c3)cc(C(F)(F)F)c2)cn1
inactive: NCI-H23 lung 53.7% | NCI-H322M lung 105% | HOP-62 NSCLC 87.9% | NCI-H522 lung 93.2% | A549/ATCC NSCLC 91.7% | 786-0 renal 105% | COLO 205 colon 69.1% | DU-145 prostate 91.8% | K-562 leukemia 12.9% | MALME-3M melanoma 52.7% | MDA-MB-231 breast 47.7% | RXF 393 renal 60.4% | SF-268 CNS 94.7% | SF-295 CNS 96.8% | SF-539 CNS 59.3% | UACC-257 melanoma 97.1% | M14 melanoma 57.7%
active: HOP-92 NSCLC -9.26%

CCc1ccc(NC(=O)N[C@@H](Cc2cccc(F)c2)C(=O)N[C@@H]2C(=O)N3CCC[C@H]3C(=O)N3CCCC[C@H]3C(=O)N[C@@H](C)C(=O)N3C[C@H](C)C[C@H]3C(=O)O[C@H]2C)c(F)c1
inactive: NCI-H23 lung 31.7% | NCI-H322M lung 46% | HOP-62 NSCLC 43% | NCI-H460 lung 15.4% | NCI-H522 lung 26.8% | A549/ATCC NSCLC 33.3% | 786-0 renal 37.1% | DU-145 prostate 25.2% | K-562 leukemia 17.5% | MALME-3M melanoma 41.4% | MDA-MB-231 breast 26.8% | SF-268 CNS 34.9% | SF-539 CNS 29.8% | UACC-257 melanoma 22.2% | M14 melanoma 22%
active: HOP-92 NSCLC -0.342% | COLO 205 colon -26.4% | RXF 393 renal -10.1% | SF-295 CNS 4.24%

CN(C)c1ncc(/C=C2\SC(=S)N(Cc3ccccc3Cl)C2=O)s1
inactive: NCI-H23 lung 80.4% | NCI-H322M lung 80.5% | HOP-62 NSCLC 88.5% | NCI-H460 lung 29.1% | HOP-92 NSCLC 94.7% | NCI-H522 lung 77.9% | A549/ATCC NSCLC 63.9% | 786-0 renal 67.3% | COLO 205 colon 91.8% | DU-145 prostate 97.8% | K-562 leukemia 68% | MALME-3M melanoma 109% | MDA-MB-231 breast 83.9% | RXF 393 renal 107% | SF-268 CNS 94.3% | SF-295 CNS 66.4% | SF-539 CNS 74.5% | UACC-257 melanoma 98.5% | M14 melanoma 94.1%

CCCCCCNC(=O)Oc1ccc(/C(=C(\C)c2ccc(Cl)cc2)c2ccc(OCCN(C)C)cc2)cc1
active: NCI-H460 lung 6.53% | K-562 leukemia 4.21% | MALME-3M melanoma -33.7% | M14 melanoma 3.61%
inactive: NCI-H23 lung 76.3% | NCI-H322M lung 78.1% | HOP-62 NSCLC 75.5% | HOP-92 NSCLC 38.4% | NCI-H522 lung 83.5% | A549/ATCC NSCLC 72.7% | 786-0 renal 39.8% | COLO 205 colon 11.6% | DU-145 prostate 83.4% | MDA-MB-231 breast 58.5% | RXF 393 renal 46% | SF-268 CNS 65.4% | SF-295 CNS 84.8% | SF-539 CNS 42% | UACC-257 melanoma 18.9%
